Source: PubChem BioAssay AID1347426 (Functional Genomics Laboratory (NCATS/FGL), 2020)
The whole screen tested about 31,000 sequences, of which about 1,400 (4.5%) were called active. This is one part of a sample in which actives are shown more often than they occur.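 The calls were made as follows: active = median seed-adjusted z-score above 1 or below -1; inactive = the rest.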

Assay: Novel Modifiers of Survival Motor Neuron (SMN) Protein: Gene Identification via Genome-wide siRNA Screen;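 also: luminescence tracks full-length SMN protein made from the SMN2 reporter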
Conditions: HEK293T SMN2-luciferase reporter, siRNA knockdown, 72 h; actives lie on both sides
Summary of the method: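 HEK293T cells stably carrying an SMN2 promoter/splicing cassette–luciferase reporter were reverse-transfected with 1 pmol siRNA per well (druggable-genome library, 3 siRNAs per gene) and grown 72 h at 37 °C. Luminescence, normalized to negative-control siRNA and log10-transformed, was scored as MAD.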

| Sequence | median seed-adjusted z-score |
| --- | --- |
| GGACUAAGUGAAGAGCUUATT against NFYB | -0.29 (inactive) |
| GGUUGCUACGGGAACAAUATT against ARSD | -0.447 (inactive) |
| GGGAUCAACUUAGAAGAGATT against POU6F1 | 0.978 (inactive) |
| GCCUUGAACCUAGGACCAATT against PRAF2 | -0.326 (inactive) |
| GCAAGUGUUUUGAUCAAAATT against ZNF662 | 0.352 (inactive) |
| GGGUCAUGCAGCAUCAAUATT against ITGAM | -1.56 (active) |
| GGACAAAGUCUUAACAAAATT against SLC30A10 | 0.523 (inactive) |
| GGAUUAAUCCACGAAUUGATT against EGF | 0.00831 (inactive) |
| CUCUAGGAGUGACCACGAATT against LYPLAL1 | -0.425 (inactive) |
| GCAAGGAAGAAAUUUGUGATT against ERCC1 | -0.566 (inactive) |
| GUCACUAGCUUAUCUUGAATT against VEGFA | 0.495 (inactive) |
| GAUCCUAAAUCAUGACUUATT against COX6B1 | -0.706 (inactive) |
| CCAUUAUCGCUGUCUUCUATT against CXCR7 | -0.511 (inactive) |
| CCUCAACUAUCAGAACAAUTT against KLF10 | 0.616 (inactive) |
| GGCAUGAAUUUGAACUGUATT against CA8 | 0.172 (inactive) |
| GGAGUAAACCUCACUGACATT against TMPRSS5 | 1.25 (active) |
| CAAAAUGCAUUAGCUGAAATT against VIP | 1.52 (active) |
| GCACGAAUGAGGACGAUGATT against SPRY4 | -1.23 (active) |
| GAAAAAGGGUCACCAGAAATT against TSG101 | 1.48 (active) |
| CCUUCUACAGGAUCUCCAATT against ADRA1A | -1.06 (active) |
| GUCUGAAUGUCGAAGAGAATT against G3BP1 | -0.593 (inactive) |
| GUAUCGAAGUGGAGACAAUTT against NELL1 | -0.466 (inactive) |

| Sequence | median seed-adjusted z-score |
| --- | --- |
| GCAUCAGCUUCGAUGAGUATT against S100A16 | 0.24 (inactive) |
| GGGACUUCAUGUUCGAGCATT against DNAI2 | 0.12 (inactive) |
| CGAGAAUGACUAUCUUCAATT against STK32C | -0.311 (inactive) |
| CGAUGGAGAUGUUUCGGGATT against KCNA2 | -1.03 (active) |
| GGCAAGAGCUUGUAUCCAATT against CCNG1 | 0.131 (inactive) |
| GAGUCAUUAUUGACAACAATT against APH1B | -0.135 (inactive) |
| CCCUUAAUUUUGUAACAGATT against SLC7A6 | -0.0877 (inactive) |
| GGAAUUUCGGCACUCAGAATT against CHIT1 | -0.578 (inactive) |
| AGCAGGCUUUGAUCAUUGATT against FKBP6 | -1.12 (active) |
| AGUCAGAGUUGAACAGGUATT against AREG | 0.104 (inactive) |
| GCUCCCAUCAUGUACGUUUTT against GPR155 | 0.0681 (inactive) |
| GGGAUGUAAUAACAGCAUUTT against GDE1 | -0.256 (inactive) |
| CGACAAUAUUCCUUGAUGATT against CTGLF1 | 0.0231 (inactive) |
| GGCUAACUAUUUUGUCAGATT against ABHD7 | -0.301 (inactive) |
| CCUUCACACGUACCACAAATT against TEKT2 | -0.349 (inactive) |
| CCACCUUACUUUCCUGAAUTT against TMEM171 | 0.278 (inactive) |
| CCAUUGAAGCUUGAGAGAATT against ZNF286A | 0.0368 (inactive) |
| GGGAAAGCUGGACUACUAATT against PIK3CB | 0.0911 (inactive) |
| CGAUGGACAGUGUCUCUUATT against ALG6 | 0.106 (inactive) |
| AGAGCACAUCAAAUCAGAATT against PAX2 | 0.341 (inactive) |
| CUUAGACUGUUUCCACUUATT against PARK2 | 0.146 (inactive) |
| GAUAAAAGGUUACAAACGATT against HIF1AN | -0.0315 (inactive) |

| Sequence | median seed-adjusted z-score |
| --- | --- |
| CCCACCAUGUUACAAGACATT against POLR2G | -4.19 (active) |
| CAUGGGCUCUAUUACGCUUTT against SPEN | -1.69 (active) |
| GAGCUGACUUUCUGACCAATT against RAB7A | 0.169 (inactive) |
| GCCUCACCGUCUAUGUACATT against CD200 | -0.0135 (inactive) |
| GCAAGAAUCCCUAAAGCAUTT against BAG2 | -0.87 (inactive) |
| GGUUUGUGGUGGAAGAUUATT against PLCD3 | 0.228 (inactive) |
| GGACGGCUUUCUGCAAAGATT against GLRA2 | -0.927 (inactive) |
| GAACUGCACCAAAGAAACATT against AKTIP | -0.194 (inactive) |
| GCAGAUAUCUGAUAGCCCUTT against PPA2 | -0.497 (inactive) |
| CCACCCGGACGAUAUCUUUTT against PPARA | 0.113 (inactive) |
| GGACAACCAUCUUCAAAGATT against ZKSCAN5 | -0.229 (inactive) |
| GGAUAAGGACGACCAGAUUTT against HPCAL4 | 0.282 (inactive) |
| CUGGUACAGUGAUCGGGAATT against PCDH12 | 0.0177 (inactive) |
| CCUCCCAUCUUAUUAUCCATT against ZNF572 | 0.237 (inactive) |
| CUGCUACCUCUGACCCAAATT against DTD1 | -1.58 (active) |
| GAUGAUAUCCUACUAGGCATT against CD302 | 0.0818 (inactive) |
| CUUCAAAGGUGACAAGUAUTT against MMP24 | -1.28 (active) |
| UGGUGUCAGUGGAUCGCUATT against GPR101 | -0.265 (inactive) |
| GGUCAGAGACCAUCCAGAATT against GFRA4 | -1.59 (active) |
| CGCUAUACCUACCAGCAAATT against DNAJB12 | 0 (inactive) |
| GGAUUCACACGGGAAUUAATT against ZNF649 | 0.259 (inactive) |
| GCGUGAUCAUCGAUGUGGATT against SLC5A7 | 0.624 (inactive) |

| Sequence | median seed-adjusted z-score |
| --- | --- |
| ACACCAGCCUUGCACCUGATT against NCR1 | -0.26 (inactive) |
| GACCUUGAAUGUUCAACAUTT against ZNF470 | -1.26 (active) |
| GCAGUAAUAUUUAUCUCUUTT against SUCNR1 | 0 (inactive) |
| CACGCAGAGUUACCGAAAATT against SPEN | -1.69 (active) |
| CAAGAGUCUCUUUAAGGAATT against ACTL8 | 0 (inactive) |
| ACCACGCAUUAAAACCAAATT against PRKCE | 0.568 (inactive) |
| CCAGUUCGCUAUCACCAAATT against MATN1 | -0.271 (inactive) |
| CAAGGUCUCCUGUGCUGAATT against MYOG | -0.0972 (inactive) |
| CCCUUUUCUUUAUCCCUGATT against IL9R | -1.33 (active) |
| GGAUGUGAACGGGCACAUUTT against CDC42BPG | 0.153 (inactive) |
| CACUAACUGAUUUACAAGATT against UBE2J1 | -1.2 (active) |
| GCACAAGCAUUGGAAAUAATT against MAP4 | 1.67 (active) |
| GUCUGUAGUUCACCCGUUATT against USP9Y | 0.012 (inactive) |
| CAUUAAAGCAGCUACCAAUTT against PSMC3IP | -0.0482 (inactive) |
| GCGUUAUCCUCACCUUCAATT against G6PD | 0.593 (inactive) |
| GUCUUGACCUUGAACGCAATT against VIM | 0.431 (inactive) |
| GGAGACUAGUAAGCACUAUTT against JARID1B | 0 (inactive) |
| GAAGGAGAAUGGUAUCACUTT against GPATCH4 | -0.519 (inactive) |
| GGAUGUCCAGAGGCACUAATT against POLA2 | -0.114 (inactive) |
| UCAGUGCCCUUGUAUCAAATT against CYP4F2 | -0.387 (inactive) |
| GGUUGUUGUAUACUUGCAATT against LIPJ | 0.295 (inactive) |
| CAACAAAAGUUUCAUGCUATT against STK35 | 0.519 (inactive) |

| Sequence | median seed-adjusted z-score |
| --- | --- |
| GGAUUUGAGGGAAAACGCATT against FMO2 | -0.265 (inactive) |
| GGCCUUAGAUGAGUCCCUATT against PABPN1 | -0.757 (inactive) |
| CAAAUACAGUGAGGACAUUTT against GPR83 | 0.105 (inactive) |
| GUGUGGACUUGGAACAAUATT against THUMPD2 | -0.129 (inactive) |
| GUCAAAGAGUGACAACUUUTT against CALB2 | 0 (inactive) |
| CUCUGAACAUCAACCCGGATT against DMRTB1 | -0.393 (inactive) |
| CUACUGGAGCAACACUGUATT against NDUFA4 | 0 (inactive) |
| CUUCAUAUCUCUUUACGUATT against PIGW | -0.242 (inactive) |
| CAAUAUUAGUUGCUGUAUATT against PPAP2A | 0 (inactive) |
| GCAGAAACCCAGAUCGAGATT against PLAT | 0.246 (inactive) |
| GGAUUGAGGUGGAGAUGGATT against MCM5 | 0.126 (inactive) |
| GCACUGGAGAAGUAUGUGATT against ALOX12B | 0.0071 (inactive) |
| GGAUCUAAUCUUAGAUGUATT against POLR2H | -2.74 (active) |
| GAACAUAUGUGAUGACCGUTT against CDH2 | -0.235 (inactive) |
| CGGUAUCAUUACUGGAUAATT against LNPEP | -0.386 (inactive) |
| GGAUAACUUCUCCUUGUCATT against PRM3 | 0.249 (inactive) |
| CAACCAAAGUCGAAUAUGATT against PLK1 | -2.57 (active) |
| GAUGAUACCAGGCAUAUAATT against USP15 | -0.405 (inactive) |
| GCUCCGAAGUGUUUACAAUTT against DQX1 | -0.297 (inactive) |
| UGCUGACCCUAAUCCCUUATT against ETV2 | 0 (inactive) |
